High-throughput results as filed in PubChem BioAssay.
KCNQ2 block: inhibitors of rat KCNQ2 potassium channel. O88943. CHO-K1 KCNQ2, FluxOR thallium flux, 20 min; stronger effect = lower value. B-score at 10 µM. hit rate 1.1% among 310,000. AID 2156;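 active means fluorescence ratio B-score at most minus 3 library SDs, with starting brightness B-score within 2 library SDs, cut at about -5.5 in these data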
Target sequence (O88943 whole entry, looked up): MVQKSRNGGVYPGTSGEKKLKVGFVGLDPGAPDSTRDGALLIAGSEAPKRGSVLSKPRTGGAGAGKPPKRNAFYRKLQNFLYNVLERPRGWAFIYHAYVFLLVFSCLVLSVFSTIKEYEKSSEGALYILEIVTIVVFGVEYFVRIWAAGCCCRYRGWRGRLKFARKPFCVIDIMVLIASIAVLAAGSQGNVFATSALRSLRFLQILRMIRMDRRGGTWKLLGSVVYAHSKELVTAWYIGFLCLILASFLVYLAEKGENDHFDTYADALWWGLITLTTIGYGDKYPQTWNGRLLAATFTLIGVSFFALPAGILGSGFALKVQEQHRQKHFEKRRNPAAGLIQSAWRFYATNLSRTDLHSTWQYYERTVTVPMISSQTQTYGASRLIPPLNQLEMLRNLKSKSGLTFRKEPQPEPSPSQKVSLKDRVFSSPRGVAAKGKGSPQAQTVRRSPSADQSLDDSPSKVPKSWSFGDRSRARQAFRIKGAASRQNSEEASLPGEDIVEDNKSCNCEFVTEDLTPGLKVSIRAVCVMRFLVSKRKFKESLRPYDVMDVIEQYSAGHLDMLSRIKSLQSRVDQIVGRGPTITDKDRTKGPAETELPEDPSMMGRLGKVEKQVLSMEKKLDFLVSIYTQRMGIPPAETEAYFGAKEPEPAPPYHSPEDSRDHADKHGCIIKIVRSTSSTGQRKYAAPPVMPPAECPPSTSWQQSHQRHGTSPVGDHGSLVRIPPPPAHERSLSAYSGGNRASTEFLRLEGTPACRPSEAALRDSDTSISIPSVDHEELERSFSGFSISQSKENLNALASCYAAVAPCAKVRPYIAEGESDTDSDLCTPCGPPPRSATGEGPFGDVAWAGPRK
KCNQ2 pot: KCNQ2 (rat) channel potentiation; B-score at 10 µM; CHO-K1 KCNQ2, FluxOR thallium flux fluorescence; stronger effect = higher value; O88943; hit rate 0.54% among 310,000; AID 2239;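 active means fluorescence ratio B-score at least 3 SD of library B-scores, with initial fluorescence B-score within 3 of them, cut at about 5.3 in these data; same plate scores as AID 2156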;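 further: B-score of peak minus minimum over baseline fluorescence ratio after K+ and Tl+ stimulus; positive B-score means potentiation of KCNQ2 with more thallium influx and brighter signal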
Kir21 conf inh: confirmation of mouse Kir2.1 potassium channel inhibitors | shares compounds with KCNQ2 pot | Kir2.1-expressing cells, FluxOR thallium flux fluorescence; stronger effect = lower value | Tl flux remaining, % of negative control (stronger effect = lower value), % at 10 µM | hit rate 41% among 2,300 | AID 2032;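 active means Primary-screen hit whose thallium flux fell at least 3 control SD below untreated wells in both duplicates, with normal baseline fluorescence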;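 further: 0% = blank wells without stimulus and 100% = stimulated no-compound controls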
HEK293 ctr: alters thallium flux in parental HEK293 cells, Kir2.1 counter-screen | shares compounds with KCNQ2 pot | FluxOR thallium flux fluorescence; 0% = unstimulated blank wells | hit rate 19% among 2,300 | AID 2105 | FluxOR signal as % of negative control (100 = no effect), % at 10 µM;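 active means dye signal at least 3 control SD above or below untreated wells in both duplicates, raw fluorescence within 3, either direction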;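 further: percent is based on the flux ratio of peak minus minimum fluorescence over baseline F0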
CHO-K1 ctr: counter-screen for KCNQ2 potentiators: effect in parental CHO-K1 cells | shares compounds with KCNQ2 pot | FluxOR thallium flux fluorescence; zero = vehicle mean+3SD, 100% = vehicle-minus-blank window | activity increase over 3SD of controls, % at 10 µM | hit rate 43% among 1,200 | AID 2282;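 active means signal rise of at least 3 SD above the untreated control mean, in both duplicate wells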;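 further: counter screen of KCNQ2 potentiator hits so any rise reflects channel-independent effects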
KCNQ1 pot spec: selectivity of KCNQ2 potentiators: effect on human KCNQ1; activation over 3SD threshold, % at 10 µM; shares compounds with KCNQ2 pot; AID 2283; CHO KCNQ1 stable, FluxOR thallium flux fluorescence; beyond 3SD, as % of vehicle-control signal; hit rate 28% among 1,200;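 active means fluorescence ratio rise of at least 3 SD of vehicle wells above their mean, in both replicate wells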;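 further: 0% = vehicle mean plus 3 SD and 100% = vehicle minus unstimulated blank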
KCNQ2 pot conf: rat KCNQ2 channel potentiator confirmation. shares compounds with KCNQ2 pot. CHO-KCNQ2 cells, FluxOR thallium flux fluorescence. potentiation, less the hit threshold, % at 10 µM. hit rate 68% among 1,200;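 active means fluorescence ratio rising 3 SD or more over the vehicle control mean in both replicates, plus primary screen hit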;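 further: peak minus minimum thallium fluorescence divided by baseline after K/Tl stimulus; 0% = vehicle mean plus 3 SD and 100% = vehicle minus unstimulated blank difference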
Kir2-1 sel: selectivity of KCNQ2 potentiators: effect on mouse Kir2.1; activity over 3SD threshold, % at 10 µM; HEK293 Kir2.1, FluxOR thallium flux fluorescence; shares compounds with KCNQ2 pot; hit rate 2% among 1,200; AID 2345;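 active means fluorescence ratio rise of at least 3 SD above the vehicle-control mean, seen in both replicates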;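 further: 0% = vehicle mean plus 3 SD and 100% = vehicle minus no-stimulus blank window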
KCNQ2 W236L MoA: rat KCNQ2 W236L mutant potentiation by KCNQ2 potentiators. shares compounds with KCNQ2 pot. CHO KCNQ2-W236L, automated patch clamp current. current increase over 3SD of negative controls (%), stronger effect = higher value, % at 25 µM. hit rate 10% among 940;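 active means current increase at least 3 SD of the untreated controls above them in both duplicate recordings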
Active calls of the source: *; i = inactive; / = no result shown. Rows were chosen to be rich in hits. Some 1.6% of all compounds tested hit in one or more screens of this group.

SMILES	KCNQ2 block	KCNQ2 pot	Kir21 conf inh	HEK293 ctr	others
COc1ccc(CN2C(=O)C(Cc3ccccc3)Nc3ncnc(N4CCc5ccccc5C4)c32)cc1 (configuration not stated)	i	/	/	/
CCCCCCCCCn1c2c(c(=N)c3c1CCC3)CCC2	-6.1*	-6.1	10%*	i
CC(=O)Nc1ccc(S(=O)(=O)NNc2ccc([N+](=O)[O-])cc2)cc1	i	/	/	/
CCCS(=O)(=O)c1nc(S(=O)(=O)c2ccc(C)cc2)c(NCCCN2CCCC2=O)s1	i	0.21	/	/
COCCn1c(=NC(=O)/C=C/c2ccccc2)sc2cc(NC(C)=O)ccc21	i	0.35	/	/
Cc1ccc2nc(N3CCN(CCO)CC3)nc(-c3ccccc3)c2c1	i	/	48%*	i
CCCN(CC(=O)Nc1ccccc1C)C(=O)c1ccc(=O)n(Cc2ccccc2)n1	i	0.12	/	/
O=c1c2ccccc2c(C=NCCCN2CCOCC2)c(O)n1Cc1ccccc1	i	/	64%*	i
COCc1c(C(=O)OC)nnn1-c1ccc(C(F)(F)F)cc1[N+](=O)[O-]	i	0.12	/	/
CCN(c1ccccc1)S(=O)(=O)c1ccc(C(=O)Nc2ncccc2O)cc1	i	/	/	/
Cc1c(NC(=S)NC(=O)c2sc3ccccc3c2Cl)cccc1C(=O)O	i	0.24	/	/
S=c1nc[nH]c2c1cnn2-c1ccccc1	i	10*	i	162%*	CHO-K1 ctr=32*;KCNQ1 pot spec=-9;KCNQ2 pot conf=2.7*;Kir2-1 sel=-37;KCNQ2 W236L MoA=i
CC1=CC(C)(C)N(C(=O)c2ccccc2)c2ccc(C)cc21	i	/	/	/
CCCCSc1nc(NCc2ccco2)c2c3c(sc2n1)COC(C)(C)C3	i	/	/	/
CC(C)C1Cc2c(sc3[nH]c(=S)n(Cc4ccccc4)c(=O)c23)CO1 (configuration not stated)	i	7.3*	i	396%*	CHO-K1 ctr=19*;KCNQ1 pot spec=-9;KCNQ2 pot conf=52*;Kir2-1 sel=-13;KCNQ2 W236L MoA=i
CCCCn1c(N)c(N(CCOC)C(=O)COC(=O)CCOc2ccccc2)c(=O)[nH]c1=O	i	/	i	i
Cc1ccccc1-n1nc2c(c1NC(=O)c1ccco1)CS(=O)(=O)C2	i	0.64	/	/
CCCOc1cccc(C(=O)NC(=S)Nc2cccc(C(F)(F)F)c2)c1	i	/	/	/
O=C1N/C(=N/O)S/C1=C/c1cccc([N+](=O)[O-])c1	i	2.1	/	/
O=C1CN(S(=O)(=O)c2cccc(Cl)c2Cl)c2ccccc2N1	i	1.2	59%*	i
CC(C)(C)N1CC(c2nc3ccccc3n2CCOc2ccccc2)CC1=O (configuration not stated)	i	1.5	/	/
CS(=O)(=O)c1ccc(C(=O)Nc2ccc(N3CCCCC3)cc2)c(Cl)c1	i	0.36	/	/
Cc1nnc(NC(=O)c2nc(S(=O)(=O)Cc3ccccc3)ncc2Cl)s1	i	14*	i	i	CHO-K1 ctr=3.1*;KCNQ1 pot spec=46*;KCNQ2 pot conf=58*;Kir2-1 sel=-29;KCNQ2 W236L MoA=23%*
COCCCNC(=S)N1CCN(C(c2ccccc2)c2ccccc2)CC1	i	0.54	/	/
CC12CCC(C(=O)Nc3cccc4ccccc34)(C1Br)C2(C)C (configuration not stated)	i	10*	i	i	CHO-K1 ctr=1.5*;KCNQ1 pot spec=-25;KCNQ2 pot conf=48*;Kir2-1 sel=-21;KCNQ2 W236L MoA=i
SMILES	KCNQ2 block	KCNQ2 pot	Kir21 conf inh	HEK293 ctr	others
CC1(C)CCc2cc(-c3ccn(S(=O)(=O)c4ccccc4Cl)n3)ccc2O1	i	19*	i	i	CHO-K1 ctr=4.6*;KCNQ1 pot spec=-9;KCNQ2 pot conf=39*;Kir2-1 sel=-28;KCNQ2 W236L MoA=3.0%*
CCN(C(=O)N1CCOCC1)c1ccccc1C	i	0.07	/	/
O=C(CCCCn1c(=O)[nH]c2ccsc2c1=O)NCCc1ccccc1	i	1.2	/	/
Oc1c(Cl)cc(Cl)cc1/C=N/NC(=S)NC1CC2C=CC1C2 (configuration not stated)	i	7.2*	i	i	CHO-K1 ctr=-10;KCNQ1 pot spec=70*;KCNQ2 pot conf=-16;Kir2-1 sel=-27
CCOc1ccc(C(C)NC(=S)NC2CCCCC2)cc1 (configuration not stated)	i	5.4*	i	i	CHO-K1 ctr=-15;KCNQ1 pot spec=27*;KCNQ2 pot conf=20*;Kir2-1 sel=-43;KCNQ2 W236L MoA=i
COc1ccc(C(O)(CCC(C)C)C(CN2CCOCC2)c2ccc(Cl)cc2)cc1 (configuration not stated)	i	6.4*	i	i	CHO-K1 ctr=-24;KCNQ1 pot spec=46*;KCNQ2 pot conf=-4;Kir2-1 sel=-30
CC12CCC(=O)N1C(C(=O)N1CCN(S(=O)(=O)c3ccc(F)c(F)c3)CC1)CS2 (configuration not stated)	i	0.05	/	/
CCN(CC)CCNc1ncnc2c1[nH]c1ccc(OC)cc12	i	1.7	/	/
COc1cc(NC(=O)c2cc(-c3ccccc3)on2)cc(OC)c1OC	i	/	/	/
O=[N+]([O-])c1cc(C(F)(F)F)ccc1Sc1nccn1Cc1ccccc1	i	/	58%*	i
CCCCc1nc(SCC(=O)N2CCCCC2)c2c(=O)n(C)c(=O)n(C)c2n1	i	26*	i	i	CHO-K1 ctr=-16;KCNQ1 pot spec=-25;KCNQ2 pot conf=100*;Kir2-1 sel=-43;KCNQ2 W236L MoA=i
CCOC(=O)N1CCN(C(=O)c2cccc(N3C(=O)NC4CC3(C)Oc3ccc(Cl)cc34)c2)CC1 (configuration not stated)	i	/	/	/
Cc1ccccc1CN(C)CC(=O)NC(C)CCc1ccccc1 (configuration not stated)	-6.6*	-6.6	34%*	i
CCN(CC)CC(=O)NC12CC3CC(CC(C3)C1)C2	i	/	/	/
Cc1ccc(-c2cnc(C3CC3)o2)cc1S(=O)(=O)Nc1ccccc1	i	/	/	/
COC(=O)c1sc(NC(=O)/C=C/c2ccc(C)o2)nc1C	i	0.07	/	/
O=S(=O)(Nc1ccc(S(=O)(=O)N2CCCCC2)cc1)c1ccc(Br)s1	i	/	/	/
CCN(CC)C(=O)Nc1ccc(Br)cc1	i	0.68	/	/
O=C(N/C(=C\c1ccco1)C(=O)N1CCCC(CO)C1)c1ccccc1 (configuration not stated)	i	/	/	/
COc1ccc(Cl)cc1NC(=O)C1CC(c2ccccc2O)=NO1 (configuration not stated)	i	1.1	/	/
CCn1c(CN2CCN(Cc3ccc(C)cc3)C(CCO)C2)nc2ccccc21 (configuration not stated)	i	/	/	/
O=C1/C(=C\c2ccncc2)CCc2ccccc21	i	/	/	/
CC(=O)NC(CC(=O)NC1CCCCCC1)c1ccccc1 (configuration not stated)	i	1.4	/	/
Cc1nn(-c2ccccc2)c(C)c1C(=O)OCC(=O)N(C)c1c(N)n(Cc2ccccc2)c(=O)[nH]c1=O	i	0.87	/	/
CC(=O)N1CCN(C(=O)C(Cc2c[nH]c3ccccc23)NC(=O)c2ccccc2Cl)CC1 (configuration not stated)	i	0.46	/	/
Cc1ccc(N=Nc2ccc(O)c3ncccc23)cc1	i	8.3*	i	i	CHO-K1 ctr=-12;KCNQ1 pot spec=27*;KCNQ2 pot conf=13*;Kir2-1 sel=-35;KCNQ2 W236L MoA=i
